Reference: PubChem BioAssay
Active and inactive are the calls of the source. Unless noted, how the calls were made is not given here.

What was measured:
[1] = tested on: Wnt5a (protein binding on small-molecule microarray); experiment: Wnt5a binders on small-molecule microarray, primary screen, biophysical, 635/667 nm fluorescence (AID 1142); conditions: 635 nm fluorescence, higher = more signal;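 further: fluorescence read at 667 nm with signal to noise per printed feature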
[2] = cell viability in Huh7 cells, primary screen, cytotoxicity control for HCV replication inhibitor project, CellTiter-Glo luminescence, basal, 48 h (AID 1143); conditions: Huh7 HCV replicon, higher = more signal, called active from +8 up or from −8 down;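 further: Huh7 hepatoma cells carrying a hepatitis C replication reporter with no stimulus; test concentration not given here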
[3] = P. aeruginosa biofilm formation inhibitors, primary screen, PAO1 strain, BacTiter-Glo luminescence, LB-PBS (AID 1144); conditions: 12 h, higher = more signal
[4] = CREB reporter modulators without forskolin, primary screen, cell-based, PC12, CRE-LacZ reporter, unstimulated (AID 1145); conditions: no forskolin, luminescence, 4.5 h, higher = more signal, called active from +8 up or from −8 down
[5] = CREB reporter modulators under forskolin, primary screen, cell-based, PC12, CRE-LacZ reporter, forskolin-stimulated (AID 1146); conditions: luminescence, 4.5 h, higher = more signal, called active from +8 up or from −8 down;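 further: PC12 cells with 6xCRE LacZ reporter stimulated by forskolin 10 µM; beta-galactosidase reporter signal reflecting CREB driven transcription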
[6] = biological target: Streptavidin (Streptomyces avidinii) (UniProt P22629); experiment: streptavidin binders on small-molecule microarray, primary screen, artefact control for SMM compound annotation, biophysical, 635/667 nm fluorescence (AID 1147); conditions: streptavidin binding, higher = more signal;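 further: signal reflects streptavidin binding to arrayed compounds as a control protein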
Sequence of Streptavidin (Streptomyces avidinii) (P22629 whole entry, looked up): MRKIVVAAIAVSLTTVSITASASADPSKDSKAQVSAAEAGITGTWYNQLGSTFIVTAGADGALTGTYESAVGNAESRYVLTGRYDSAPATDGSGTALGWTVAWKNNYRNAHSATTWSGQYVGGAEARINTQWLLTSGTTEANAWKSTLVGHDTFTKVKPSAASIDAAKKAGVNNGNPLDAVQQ

[7] = small-molecule binders of probe aInhba, primary screen, biochemical, small-molecule microarray, 635/667 nm fluorescence (AID 1148); conditions: higher = more signal;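 further: score merges 667nm spot fluorescence with signal-to-noise for antibody binding to printed compounds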
Torsin-1A (Homo sapiens) [8] = biological target: Torsin-1A (Homo sapiens) (UniProt O14656); experiment: torsin A binders from cell lysate, primary screen, small-molecule microarray, wild-type, 635/667 nm (AID 1149); conditions: COS7 hTOR1A-WT lysate, 635 nm fluorescence, higher = more signal
Sequence of Torsin-1A (Homo sapiens) (O14656 whole entry, looked up): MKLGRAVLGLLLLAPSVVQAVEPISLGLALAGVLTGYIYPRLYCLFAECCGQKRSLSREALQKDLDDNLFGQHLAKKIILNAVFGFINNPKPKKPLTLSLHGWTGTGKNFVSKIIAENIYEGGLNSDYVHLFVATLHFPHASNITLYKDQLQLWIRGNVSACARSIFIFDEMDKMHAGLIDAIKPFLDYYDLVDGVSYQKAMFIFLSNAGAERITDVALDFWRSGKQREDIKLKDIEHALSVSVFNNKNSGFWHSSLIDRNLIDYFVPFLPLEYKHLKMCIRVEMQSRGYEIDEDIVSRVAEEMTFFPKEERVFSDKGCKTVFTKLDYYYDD

Torsin-1A (Homo sapiens) [9] = biological target: Torsin-1A (Homo sapiens) (UniProt O14656); experiment: small-molecule binders of mutant TOR1A in lysate, primary screen, cell lysate, small-molecule microarray, COS7 lysate, 635/667 nm fluorescence (AID 1150); conditions: COS7 hTOR1A mutant lysate, 635 nm fluorescence, higher = more signal;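 further: score pools 667 nm emission and signal to noise measuring lysate protein binding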
[10] = tested on: Sonic hedgehog protein (Shh); experiment: small-molecule binders of Shh protein, primary screen, biochemical, small-molecule microarray, 635/667 nm fluorescence (AID 1151); conditions: small-molecule microarray binding, 635 nm fluorescence; higher = more signal;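 further: Shh protein binding to compounds spotted on small-molecule microarray slides; score combines spot fluorescence intensity with signal-to-noise across triplicate slides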
[11] = E. coli DRC41 culture turbidity changes, primary screen, E. coli filamentation inducer project, strain DRC41, OD650, 48 h (AID 1152);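 further: E. coli MC1000 strain DRC41 lacking acrAB efflux pump and sulA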; conditions: E. coli DRC41 (acrAB sulA), higher = more signal, called active from +8 up or from −8 down
[12] = small-molecule binders of probe aLefty1, primary screen, biochemical, small-molecule microarray, 635/667 nm fluorescence (AID 1153); conditions: higher = more signal;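 further: score merges spot fluorescence with signal-to-noise ratio from the scanned slide images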
[13] = PSAC antagonists in infected red cells, primary screen, cell-based, P. falciparum Indochina, OD700, 1 h (AID 1154); conditions: P. falciparum Indochina infected RBC osmotic lysis, higher = more signal, called active from +8 up or from −8 down
[14] = PSAC antagonists in infected red cells, primary screen, cell-based, P. falciparum Indochina, OD700, 2 h (AID 1155);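 further: lysis reports solute entry through the parasite surface anion channel PSAC; channel blockers reduce lysis of infected cells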; conditions: P. falciparum Indochina infected erythrocytes, osmotic lysis OD700; higher = more signal, called active from +8 up or from −8 down
[15] = osmotic lysis modulators in infected erythrocytes, primary screen, PSAC antagonist project, cell-based, P. falciparum Indochina, OD700, 3 h (AID 1156); conditions: higher = more signal, called active from +8 up or from −8 down
[16] = PSAC antagonists in infected red cells, primary screen, cell-based, P. falciparum Indochina, OD700, 18 h (AID 1157); conditions: P. falciparum Indochina infected erythrocytes, osmotic lysis OD700, 18 h; higher = more signal, called active from +8 up or from −8 down
[17] = modulators of S6 phosphorylation in cells, primary screen, cell-based, A549, cytoblot, luminescence, serum-stimulated (AID 1158); conditions: A549 phospho-S6 cytoblot, 5 h, higher = more signal;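 further: serum-stimulated A549 lung adenocarcinoma cells; signal is phosphorylated S6 detected by cytoblot immunostaining with HRP secondary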
[18] = biological target: NADPH oxidase 2 (Homo sapiens) (UniProt P04839); experiment: NOX2-dependent H2O2 signal modulators, primary screen, NOX inhibitor project, cell-based, HEK293-NOX2, PMA-stimulated, Amplex Red fluorescence (AID 1159); conditions: 45 min, higher = more signal, called active from +8 up or from −8 down; further: test concentration not given here
Sequence of NADPH oxidase 2 (Homo sapiens) (P04839 whole entry, looked up): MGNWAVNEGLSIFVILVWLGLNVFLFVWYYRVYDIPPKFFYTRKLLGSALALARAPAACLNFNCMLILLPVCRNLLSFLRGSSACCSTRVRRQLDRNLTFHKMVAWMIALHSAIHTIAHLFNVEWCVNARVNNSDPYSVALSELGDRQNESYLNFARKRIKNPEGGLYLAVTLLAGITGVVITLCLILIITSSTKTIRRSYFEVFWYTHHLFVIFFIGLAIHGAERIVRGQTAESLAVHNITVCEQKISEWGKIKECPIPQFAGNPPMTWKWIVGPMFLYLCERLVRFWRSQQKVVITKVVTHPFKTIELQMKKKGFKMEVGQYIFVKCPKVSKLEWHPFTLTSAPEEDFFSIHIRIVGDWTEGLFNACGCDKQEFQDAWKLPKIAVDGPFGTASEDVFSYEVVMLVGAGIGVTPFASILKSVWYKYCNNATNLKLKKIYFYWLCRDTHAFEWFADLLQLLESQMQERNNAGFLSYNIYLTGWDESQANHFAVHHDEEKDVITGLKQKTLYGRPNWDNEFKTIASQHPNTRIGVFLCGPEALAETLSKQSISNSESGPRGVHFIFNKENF

[19] = biological target: NADPH oxidase 4 (Homo sapiens) (UniProt Q9NPH5); experiment: NOX4-dependent H2O2 signal modulators, primary screen, NOX inhibitor project, cell-based, HEK293-NOX4, tetracycline-induced, Amplex Red fluorescence (AID 1160); conditions: 45 min, higher = more signal, called active from +8 up or from −8 down
Sequence of NADPH oxidase 4 (Homo sapiens) (Q9NPH5 whole entry, looked up): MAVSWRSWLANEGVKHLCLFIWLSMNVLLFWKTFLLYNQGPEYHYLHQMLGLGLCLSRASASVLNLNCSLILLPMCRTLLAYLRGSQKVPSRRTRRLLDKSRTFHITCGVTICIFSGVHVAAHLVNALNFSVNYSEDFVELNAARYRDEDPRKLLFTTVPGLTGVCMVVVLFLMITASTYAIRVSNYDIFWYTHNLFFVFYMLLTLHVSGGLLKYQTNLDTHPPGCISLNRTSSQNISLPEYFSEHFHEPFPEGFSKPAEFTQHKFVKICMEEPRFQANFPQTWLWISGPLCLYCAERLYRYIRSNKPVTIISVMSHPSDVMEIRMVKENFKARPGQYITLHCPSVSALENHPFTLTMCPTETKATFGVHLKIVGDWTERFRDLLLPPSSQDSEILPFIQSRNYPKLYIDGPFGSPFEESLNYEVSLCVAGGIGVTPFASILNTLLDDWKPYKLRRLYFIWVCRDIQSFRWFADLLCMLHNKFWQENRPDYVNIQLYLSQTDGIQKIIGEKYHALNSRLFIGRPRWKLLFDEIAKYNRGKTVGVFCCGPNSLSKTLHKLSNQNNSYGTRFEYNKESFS

[20] = biological target: NADPH oxidase 5 (Homo sapiens) (UniProt Q96PH1); experiment: NOX5-dependent H2O2 signal modulators, primary screen, NOX inhibitor project, cell-based, HEK293-NOX5, Amplex Red fluorescence (AID 1161); conditions: HEK293-NOX5, ionomycin, 45 min, higher = more signal
Sequence of NADPH oxidase 5 (Homo sapiens) (Q96PH1 whole entry, looked up): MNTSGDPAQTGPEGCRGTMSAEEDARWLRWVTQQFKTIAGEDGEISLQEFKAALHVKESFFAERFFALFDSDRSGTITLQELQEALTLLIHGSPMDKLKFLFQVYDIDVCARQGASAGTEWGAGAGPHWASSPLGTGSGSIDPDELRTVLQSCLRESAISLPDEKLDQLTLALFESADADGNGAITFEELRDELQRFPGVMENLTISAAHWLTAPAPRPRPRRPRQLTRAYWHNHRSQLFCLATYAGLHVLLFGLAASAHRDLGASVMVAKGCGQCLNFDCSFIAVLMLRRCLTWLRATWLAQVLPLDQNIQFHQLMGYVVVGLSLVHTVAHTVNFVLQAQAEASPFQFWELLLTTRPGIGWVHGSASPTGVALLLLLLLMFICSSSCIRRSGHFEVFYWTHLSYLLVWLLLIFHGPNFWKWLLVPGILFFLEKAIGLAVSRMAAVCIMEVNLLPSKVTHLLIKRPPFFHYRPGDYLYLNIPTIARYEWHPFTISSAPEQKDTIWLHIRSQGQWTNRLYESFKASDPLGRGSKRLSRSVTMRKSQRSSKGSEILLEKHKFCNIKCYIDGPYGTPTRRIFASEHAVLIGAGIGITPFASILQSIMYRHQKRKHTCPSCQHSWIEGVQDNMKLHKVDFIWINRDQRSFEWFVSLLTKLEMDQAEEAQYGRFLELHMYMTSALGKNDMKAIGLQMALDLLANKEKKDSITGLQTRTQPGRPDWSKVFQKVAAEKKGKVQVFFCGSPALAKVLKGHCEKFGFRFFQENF

Row | Compound | composite z-score [1] | z-score [2] | z-score [3] | z-score [4] | z-score [5] | composite z-score [6] | composite z-score [7] | composite z-score (Torsin-1A (Homo sapiens) [8]) | composite z-score (Torsin-1A (Homo sapiens) [9]) | composite z-score [10] | z-score [11] | composite z-score [12] | z-score [13] | z-score [14] | z-score [15] | z-score [16] | z-score [17] | z-score [18] | z-score [19] | z-score [20]
1 | COc1cc(NN2C(C(O)c3ccccc3)C=CC3C(=O)N(C)C(=O)C32)cc(OC)c1OC (stereo not given) | 0.107 | -2.51 (inactive) | -0.426 (inactive) | 0.0603 (inactive) | -0.126 (inactive) | 0.194 | 0.0184 | -0.0091 | 0.576 | 0.36 | -1.05 (inactive) | 0.0455 | 0.758 (inactive) | 0.34 (inactive) | 1.21 (inactive) | -0.447 (inactive) | 1.44 | -3.07 (inactive) | -5.77 (inactive) | -6.19
2 | [N-]=[N+]=Nc1ccccc1C[C@]1(C(=O)NCc2ccccc2)COC(c2ccc(OCCCO)cc2)=N1 | 0.607 | -4.89 (inactive) | 0.106 (inactive) | 0.101 (inactive) | -1.31 (inactive) | 1.01 | -0.104 | 0.413 | 0.932 | 0.153 | 0.325 (inactive) | -0.442 | 30.8 (active) | 30.8 (active) | 3.25 (inactive) | 3.49 (inactive) | -0.351 | -3.07 (inactive) | -1.03 (inactive) | -1.91
3 | CCOC(=O)C[C@H]1[C@H](OC(=O)c2ccccc2-c2ccccc2)[C@@H](NC(=O)c2ccc3ccccc3n2)c2cc(OCCCO)ccc2N1C(=O)c1ccccc1 | 0.233 | -0.0416 (inactive) | 1.12 (inactive) | 2.57 (inactive) | 0.655 (inactive) | -0.197 | -0.0933 | -0.0653 | 0.182 | 1.37 | -1.04 (inactive) | 0.0355 | 1.35 (inactive) | 0.496 (inactive) | 0.667 (inactive) | 0.305 (inactive) | -0.35 | 0.838 (inactive) | 1.23 (inactive) | 2.31
4 | C=CCC(OC(C)=O)[C@@H]1[C@@H](N(Cc2cccc3ccccc23)C(=O)Cc2ccc(F)cc2)c2cc(OCCCO)ccc2N1C(=O)c1ccc(-c2ccccc2)cc1 (stereo not given in full) | 0.364 | -0.227 (inactive) | -0.169 (inactive) | 1.44 (inactive) | 0.429 (inactive) | -0.153 | 0.066 | 0.143 | 0.102 | 0.246 | 0.341 (inactive) | 0.0184 | 0.616 (inactive) | 0.743 (inactive) | -0.402 (inactive) | -0.278 (inactive) | -0.18 | 0.227 (inactive) | 0.795 (inactive) | 1.77
5 | CCOC(=O)C[C@H]1[C@H](OC(=O)c2ccc(-c3ccccc3)cc2)[C@@H](NC(=O)CC(C)C)c2cc(OCCCO)ccc2N1C(=O)c1ccccc1 | 0.121 | -0.092 (inactive) | 0.0804 (inactive) | 0.469 (inactive) | -0.375 (inactive) | 0.216 | -0.0963 | -0.477 | 0.289 | 1.03 | -0.674 (inactive) | 0.113 | 1.18 (inactive) | 0.389 (inactive) | -0.0732 (inactive) | 0.336 (inactive) | 0.574 | 0.403 (inactive) | -0.742 (inactive) | 1.74
6 | NC(=O)[C@@H]1[C@H]2C(=O)O[C@H](c3ccccc3)[C@H](c3ccccc3)N2[C@H](c2ccc(OCCO)cc2)[C@@]12C(=O)Nc1ccc(C#CCCO)cc12 | 0.257 | -0.952 (inactive) | -0.807 (inactive) | -0.0515 (inactive) | -0.195 (inactive) | 0.958 | -0.0736 | 0.632 | -0.565 | 0.0995 | 0.498 (inactive) | 0.0253 | 22.5 (active) | 4.8 (inactive) | 2.59 (inactive) | 0.908 (inactive) | 0.229 | 1.5 (inactive) | 1.15 (inactive) | 0.92
7 | CN(C)CCCCNC(=O)[C@H]1C[C@H]2C(=O)N[C@@H](CCCC[N+](C)(C)C)C(=O)N2[C@H]1c1ccc(O)cc1 | 0.0044 | -0.482 (inactive) | 1.04 (inactive) | -1.2 (inactive) | -1.14 (inactive) | -0.202 | -0.179 | 0.278 | 0.97 | 0.719 | 1.67 (inactive) | -0.2 | 1.32 (inactive) | -0.539 (inactive) | -0.27 (inactive) | -1.63 (inactive) | 0.0054 | 0.622 (inactive) | 0.319 (inactive) | 1.31
8 | C=CCNC(=O)[C@H]1[C@@H]2C(=O)O[C@@H](c3ccccc3)[C@@H](c3ccccc3)N2[C@@H](c2ccc(O)cc2)[C@]12C(=O)N(C(=O)OCCOC)c1ccc(C#CCC(C(=O)OC)C(=O)OC)cc12 | 0.027 | -2.96 (inactive) | 0.102 (inactive) | 0.0653 (inactive) | 0.141 (inactive) | 0.663 | -0.0221 | 0.757 | 0.283 | 1.75 | -0.275 (inactive) | 0.139 | 5.56 (inactive) | 1.27 (inactive) | -4.17 (inactive) | 0.516 (inactive) | -0.016 | 1.95 (inactive) | 1.14 (inactive) | 1.52
9 | COc1cccc(/C=C(\C#N)C(=O)Nc2c(C)n(C)n(-c3ccccc3)c2=O)c1 | 0.152 | -2.45 (inactive) | -1.47 (inactive) | -0.788 (inactive) | -0.821 (inactive) | 0.841 | -0.206 | 0.217 | 0.285 | 0.241 | 1.42 (inactive) | -0.168 | 2.13 (inactive) | -0.901 (inactive) | 0.381 (inactive) | -0.924 (inactive) | 1.06 | -0.355 (inactive) | 0.139 (inactive) | 0.595
